High-throughput results (PubChem)
Exocytosis inh – lytic granule exocytosis inhibition; TALL-104 LAMP-1 surface exposure, flow cytometry; cells stimulated with thapsigargin and PMA; inhibition, % at 10 µM; 360,000 compounds, 0.66% hits;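 active = inhibition above about 55%, limit read from the data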
VLA-4 inh – inhibition in a human VLA-4 binding assay; P13612; VLA-4 expressing cells, ligand binding flow cytometry; inhibition, % (about 7 µM as worked out from the volumes in the protocol); 330,000 compounds, 0.2% hits; in the data active = inhibition above about 50%
JMJD2C inh – inhibitors of human GASC-1 (JMJD2C) demethylase; GST-JMJD2C(1-420) H3K9me3 demethylation, DELFIA europium; AID 2099; Q9H3R0; inhibition, % at 2.35 µM; 330,000 compounds, 0.069% hits;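 active = more than half of a compound's replicate wells show inhibition beyond 50%, single wells judged on their own value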;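 also: signal counts dimethyl H3K9 product captured on neutravidin plate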
m5-HT2A agonist – activates the mouse 5-HT2A serotonin receptor | P35363 | CHO-K1 mHTR2A beta-arrestin complementation, luminescence; percent of 30 µM serotonin response | activation, % at 7.6 µM | 360,000 compounds, 0.66% hits | AID 624169;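 active = activation above a run cutoff, the mean activation of all tested compounds plus 3 SD, cut at about 14% in these data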
V-ATPase pHluor – alters yeast V-ATPase proton transport | S. cerevisiae, pHLuorin cytosolic pH fluorescence | response, % at 10 µM | 350,000 compounds, 0.37% hits | AID 504577; in the data active = response mostly above about 7.3%, no sharp cut-off; inactive = mostly below about 5.4%; also: actives read high
MEX-5 binding – C. elegans MEX-5 TCR-2 RNA binding activity. MEX-5/FITC-TCR2 RNA binding, fluorescence polarization; active compounds read low. activity score (negative = inhibition of binding), % at 10 µM. 300,000 compounds, 0.38% hits. AID 1832;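 active = inhibition past about -25% in most replicates, and total fluorescence under double the plate's negative control median, limit read from the data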
Target sequence (Q9XUB2 whole entry, looked up): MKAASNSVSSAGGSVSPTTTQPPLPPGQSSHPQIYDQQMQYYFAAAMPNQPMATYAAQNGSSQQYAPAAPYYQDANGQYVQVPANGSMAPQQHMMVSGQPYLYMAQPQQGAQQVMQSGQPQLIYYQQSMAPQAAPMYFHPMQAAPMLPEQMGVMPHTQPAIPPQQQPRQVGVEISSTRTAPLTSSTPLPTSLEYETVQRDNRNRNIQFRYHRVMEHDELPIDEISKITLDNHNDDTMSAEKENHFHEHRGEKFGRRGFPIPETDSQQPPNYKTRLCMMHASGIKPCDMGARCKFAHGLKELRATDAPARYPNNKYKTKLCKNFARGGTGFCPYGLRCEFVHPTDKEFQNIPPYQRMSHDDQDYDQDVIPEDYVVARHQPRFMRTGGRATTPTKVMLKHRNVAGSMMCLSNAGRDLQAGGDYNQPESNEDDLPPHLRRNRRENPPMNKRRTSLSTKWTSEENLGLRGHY
VLA-4 mod pick – human VLA-4 allosteric modulation in cherry picked compounds; inhibition, % at 6.7 µM; AID 2813; 1,300 compounds, 2% hits; shares compounds with VLA-4 inh; U937 cells, HUTS-21 LIBS mAb binding, flow cytometry; LDV ligand present at threefold Kd; in the data active = inhibition above about 40%
Of the large screens only hits and unclear results are named; the others gave an inactive call (follow-up assays come after a bar, where shown); ! = a repeat was not active. An excerpt weighted towards active compounds, which were near 2.2% of everything screened.

CN(C)c1ccc(C(C(=O)NCC2CCCO2)N(Cc2ccccc2)C(=O)c2snc(C(N)=O)c2N)cc1 (centres undefined)	none
Cc1ccc(-c2nn3c(C)nnc3c3ccccc23)cc1S(=O)(=O)NC(C)c1ccccc1 (centres undefined)	VLA-4 inh 92 (no result: V-ATPase pHluor) | VLA-4 mod pick inactive
CC[C@]12c3[nH]c4ccccc4c3CCN1C(=O)C(CC(=O)NCc1ccco1)C[C@@H]2C(=O)N1CCN(C(=O)C2CC2)CC1 (some centres undefined)	VLA-4 inh 58 (no result: MEX-5 binding) | VLA-4 mod pick inactive
O=C(Nc1ccccc1N1CCCCC1)c1ccc([N+](=O)[O-])o1	none (no result: VLA-4 inh, JMJD2C inh, MEX-5 binding)
CC(=O)C1=C(O)CC(c2ccccc2)CC1=NCCc1c(C)[nH]c2ccc(C)cc12 (centres undefined)	none
C[C@@H](CN1CCC[C@H]1CN1C(N)=NC[C@@H]1Cc1ccccc1)N1C[C@@H](Cc2ccccc2)N(CCc2ccc(Cl)c(Cl)c2)C1=N	none (no result: MEX-5 binding)
COc1ccc(C(=O)NCc2ccc3c(c2)cc(C)n3C)cc1OC	none
Cc1cscc1-c1cc2nc(NCCCN(C)C)n(C)c(=O)c2s1	none (no result: VLA-4 inh, JMJD2C inh, V-ATPase pHluor, MEX-5 binding)
CCC(=NCCc1c(C)[nH]c2ccc(C)cc12)C1=C(O)CC(c2ccccc2)CC1=O (centres undefined)	none | VLA-4 mod pick inactive
CC(C)CC(=O)Nc1ccc2c(c1)nc(CCN1CCCCC1)n2C	none | VLA-4 mod pick inactive
Cc1cc2nc3c(=O)n(CCc4ccccc4)c(=O)[nH]c3nc2cc1N	MEX-5 binding inconclusive
O=C(Cn1c(=O)oc2ccccc21)NCCc1ccccc1	none | VLA-4 mod pick inactive
N[C@@H](Cc1ccccc1)C(=O)N1CCC(C(=O)N[C@@H](CCC(=O)O)C(=O)O)CC1	none
COc1ccc(NC(=O)Cn2c(=O)oc3cc(Cl)ccc32)c(OC)c1	Exocytosis inh inconclusive | VLA-4 mod pick inactive
Cc1ccccc1OCC(=O)Nc1cccc(S(=O)(=O)NC2=NCCCCC2)c1	none
CCOc1cc(/C=C/C(=O)c2ccc(O)cc2)ccc1OCC(=O)N(C)C	none
CCOC(=O)Cc1csc(NC(=O)CCCC(=O)O)n1	none
O=C(Nc1ccc(N2CCOCC2)cc1)C1CCN(C(=O)OCc2ccccc2)CC1	none
FC(F)(F)c1cccc(NC(=S)Nc2ccc(Cl)cc2Cl)c1	VLA-4 inh 90.3 | VLA-4 mod pick inactive
COC(=O)c1ccsc1NC(=O)CN1C(=O)CCC1=O	VLA-4 inh 52 | VLA-4 mod pick inactive
CN(Cc1cnc2nc(N)nc(N)c2n1)c1ccc(C(=O)N[C@@H](CCC(=O)O)C(=O)O)cc1	VLA-4 inh 55! | VLA-4 mod pick inactive
O=C(NCC1CCCO1)c1cccc(Oc2ccc([N+](=O)[O-])cc2)c1 (centres undefined)	none
O=C(C1CCC(CNS(=O)(=O)c2cccc3cccnc23)CC1)N1CCc2ccccc21 (centres undefined)	VLA-4 inh 52.7 | VLA-4 mod pick inactive
CN(CCc1cnn(C)c1)C(=O)C1CCC(=O)N(CC2CCCCC2)C1 (centres undefined)	none
O=C(N1CCN(c2ccccn2)CC1)N1c2ccccc2Sc2ccccc21	VLA-4 inh 66.5 | VLA-4 mod pick inactive
CC(=O)OCCN(CCCn1c(-c2ccncc2)nc2ccccc21)c1nc(CN2CCCCC2)cs1	none
COc1ccc(-n2nnnc2/C(=C/N(C)C)C(=O)c2ccccc2)cc1	none
O=S(Cc1ccc(Cl)cc1)CC(O)COc1ccc(Cl)cc1 (centres undefined)	none
Nc1nc(CN2CCN(c3ccccc3F)CC2)nc(Nc2ccccc2)n1	VLA-4 inh 76 | VLA-4 mod pick inactive
CS(=O)(=O)c1cccc(C(=O)NCc2ccc(F)cc2)c1	VLA-4 inh 93 (no result: MEX-5 binding) | VLA-4 mod pick inactive
S=C(NCCCc1ccccc1)Nc1ccccc1Cl	VLA-4 inh 50 | VLA-4 mod pick inactive
Cc1nn(-c2ccccc2)c(N)c1Sc1ccc([N+](=O)[O-])cc1	none
Cc1[nH][nH]c(=O)c1C(c1ccc(O)c(Br)c1)c1c(C)[nH][nH]c1=O	none
NC(=O)OCC(O)COc1ccc(Cl)cc1 (centres undefined)	VLA-4 inh 56.8 (no result: JMJD2C inh, MEX-5 binding) | VLA-4 mod pick inactive
Cc1ccc(NC2CCCN(C(=O)c3cc(C(C)C)nn3C)C2)cc1C (centres undefined)	none (no result: VLA-4 inh, JMJD2C inh, MEX-5 binding)
CCN1C(=O)[C@H]2[C@@H](c3ccc(-c4cccc(Cl)c4)cc3)N[C@@](Cc3ccccc3)(C(=O)OC)[C@H]2C1=O	JMJD2C inh inconclusive
